Out of some 5,500 compounds screened, about 2,000 (36%) were called active. Roughly 18% stayed inconclusive and do not appear here. Cut-off read from the data, not from the text of the source: active = normalized growth mostly below about 0.91 (no sharp cut-off); inconclusive = no clear call, values can overlap the other calls; inactive = mostly above about 0.92. This is one part of the list.
Test: chemical genetic growth profiling, strain panel (AID 1159580);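 note: tested at 20 µM; growth read once vehicle control cultures reached saturation at 30 °C; 1 = growth at the plate median or of vehicle wells; lower values mean less growth of the strain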
Conditions: growth OD
[1] = S. cerevisiae deletion strains, locus YAL013W, strain DEP1, stronger effect = lower value
[2] = S. cerevisiae deletion strains, locus YDR150W, strain NUM1, stronger effect = lower value
[3] = S. cerevisiae deletion strains, locus YGR078C, strain PAC10, stronger effect = lower value
[4] = S. cerevisiae deletion strains, locus YJR075W, strain HOC1, stronger effect = lower value
[5] = S. cerevisiae deletion strains, locus YNL153C, strain GIM3, stronger effect = lower value
[6] = S. cerevisiae deletion strains, locus YPL055C, strain LGE1, stronger effect = lower value
[7] = S. cerevisiae deletion strains, locus YPL241C, strain CIN2, stronger effect = lower value
[8] = S. cerevisiae deletion strains, locus YAR019C, strain CDC15, stronger effect = lower value
[9] = S. cerevisiae deletion strains, locus YBL105C, strain PKC1, stronger effect = lower value
[10] = S. cerevisiae deletion strains, locus YBR135W, strain CKS1, stronger effect = lower value
[11] = S. cerevisiae deletion strains, locus YBR136W, strain MEC1, stronger effect = lower value
[12] = S. cerevisiae deletion strains, locus YBR160W, strain CDC28, stronger effect = lower value
[13] = S. cerevisiae deletion strains, locus YDL017W, strain CDC7, stronger effect = lower value
[14] = S. cerevisiae deletion strains, locus YDL028C, strain MPS1, stronger effect = lower value
[15] = S. cerevisiae deletion strains, locus YDL101C, strain DUN1, stronger effect = lower value
[16] = S. cerevisiae deletion strains, locus YDL108W, strain KIN28, stronger effect = lower value
[17] = S. cerevisiae deletion strains, locus YDL132W, strain cdc53, stronger effect = lower value
[18] = S. cerevisiae deletion strains, locus YDL214C, strain PRR2, stronger effect = lower value
[19] = S. cerevisiae deletion strains, locus YDR052C, strain DBF4, stronger effect = lower value
[20] = S. cerevisiae deletion strains, locus YDR054C, strain cdc34, stronger effect = lower value
[21] = S. cerevisiae deletion strains, locus YDR226W, strain ADK1, stronger effect = lower value
[22] = S. cerevisiae deletion strains, locus YDR477W, strain SNF1, stronger effect = lower value
[23] = S. cerevisiae deletion strains, locus YER123W, strain YCK3, stronger effect = lower value
[24] = S. cerevisiae deletion strains, locus YER133W, strain GLC7, stronger effect = lower value
[25] = S. cerevisiae deletion strains, locus YFL009W, strain cdc4, stronger effect = lower value
[26] = S. cerevisiae deletion strains, locus YFL029C, strain CAK1, stronger effect = lower value
[27] = S. cerevisiae deletion strains, locus YFR003C, strain YPI1, stronger effect = lower value
[28] = S. cerevisiae deletion strains, locus YFR019W, strain FAB1, stronger effect = lower value
[29] = S. cerevisiae deletion strains, locus YFR028C, strain CDC14, stronger effect = lower value
[30] = S. cerevisiae deletion strains, locus YGR040W, strain KSS1, stronger effect = lower value
[31] = S. cerevisiae deletion strains, locus YGR052W, strain FMP48, stronger effect = lower value
[32] = S. cerevisiae deletion strains, locus YGR092W, strain DBF2, stronger effect = lower value
[33] = S. cerevisiae deletion strains, locus YHR030C, strain SLT2, stronger effect = lower value
[34] = S. cerevisiae deletion strains, locus YHR079C, strain IRE1, stronger effect = lower value
[35] = S. cerevisiae deletion strains, locus YHR082C, strain KSP1, stronger effect = lower value
[36] = S. cerevisiae deletion strains, locus YHR205W, strain SCH9, stronger effect = lower value
[37] = S. cerevisiae deletion strains, locus YIL147C, strain SLN1, stronger effect = lower value
[38] = S. cerevisiae deletion strains, locus YJL095W, strain BCK1, stronger effect = lower value
[39] = S. cerevisiae deletion strains, locus YJL128C, strain PBS2, stronger effect = lower value
[40] = S. cerevisiae deletion strains, locus YJL157C, strain FAR1, stronger effect = lower value
[41] = S. cerevisiae deletion strains, locus YJR016C, strain ILV3, stronger effect = lower value
[42] = S. cerevisiae deletion strains, locus YJR066W, strain TOR1 (second series), stronger effect = lower value
[43] = S. cerevisiae deletion strains, locus YJR066W, strain TOR1, stronger effect = lower value
[44] = S. cerevisiae deletion strains, locus YKL048C, strain ELM1, stronger effect = lower value
[45] = S. cerevisiae deletion strains, locus YKL067W, strain YNK1, stronger effect = lower value
[46] = S. cerevisiae deletion strains, locus YKL101W, strain HSL1, stronger effect = lower value
[47] = S. cerevisiae deletion strains, locus YKL193C, strain SDS22, stronger effect = lower value
[48] = S. cerevisiae deletion strains, locus YKL203C, strain TOR2, stronger effect = lower value
[49] = S. cerevisiae deletion strains, locus YLR113W, strain HOG1, stronger effect = lower value
[50] = S. cerevisiae deletion strains, locus YLR133W, strain CKI1, stronger effect = lower value
[51] = S. cerevisiae deletion strains, locus YLR403W, strain SFP1, stronger effect = lower value
[52] = S. cerevisiae deletion strains, locus YML070W, strain DAK1, stronger effect = lower value
[53] = S. cerevisiae deletion strains, locus YMR001C, strain CDC5, stronger effect = lower value
[54] = S. cerevisiae deletion strains, locus YMR205C, strain PFK2 (second series), stronger effect = lower value
[55] = S. cerevisiae deletion strains, locus YMR277W, strain FCP1, stronger effect = lower value
[56] = S. cerevisiae deletion strains, locus YNL006W, strain LST8, stronger effect = lower value
[57] = S. cerevisiae deletion strains, locus YNL020C, strain ARK1, stronger effect = lower value
[58] = S. cerevisiae deletion strains, locus YNL161W, strain CBK1, stronger effect = lower value
[59] = S. cerevisiae deletion strains, locus YNL183C, strain NPR1, stronger effect = lower value
[60] = S. cerevisiae deletion strains, locus YNL207W, strain RIO2, stronger effect = lower value
[61] = S. cerevisiae deletion strains, locus YNL222W, strain SSU72, stronger effect = lower value
[62] = S. cerevisiae deletion strains, locus YNL307C, strain MCK1 (second series), stronger effect = lower value
[63] = S. cerevisiae deletion strains, locus YOL078W, strain AVO1, stronger effect = lower value
[64] = S. cerevisiae deletion strains, locus YOL136C, strain PFK27, stronger effect = lower value
[65] = S. cerevisiae deletion strains, locus YOR061W, strain CKA2, stronger effect = lower value
[66] = S. cerevisiae deletion strains, locus YOR119C, strain RIO1, stronger effect = lower value
[67] = S. cerevisiae deletion strains, locus YOR231W, strain MKK1, stronger effect = lower value
[68] = S. cerevisiae deletion strains, locus YOR329C, strain SCD5, stronger effect = lower value
[69] = S. cerevisiae deletion strains, locus YPL031C, strain PHO85, stronger effect = lower value
[70] = S. cerevisiae deletion strains, locus YPL153C, strain RAD53, stronger effect = lower value
[71] = S. cerevisiae deletion strains, locus YPL204W, strain HRR25, stronger effect = lower value
[72] = S. cerevisiae deletion strains, locus YPL209C, strain IPL1, stronger effect = lower value
[73] = S. cerevisiae deletion strains, locus YPL256C, strain CLN2, stronger effect = lower value
[74] = S. cerevisiae deletion strains, locus YPR025C, strain CCL1, stronger effect = lower value
[75] = S. cerevisiae deletion strains, locus YPR106W, strain ISR1, stronger effect = lower value
[76] = S. cerevisiae deletion strains, locus YPR111W, strain DBF20, stronger effect = lower value
[77] = S. cerevisiae deletion strains, strain NNK1, stronger effect = lower value
[78] = S. cerevisiae deletion strains, strain TSCII, stronger effect = lower value

Measured: normalized growth

CCCN(CCC)C1CCc2cccc(O)c2C1 (stereo not given)
inactive: [1] 1 | S. cerevisiae deletion strains, locus YAL040C, strain CLN3, stronger effect = lower value 0.984 | S. cerevisiae deletion strains, locus YCL061C, strain MRC1 (second series), stronger effect = lower value 1 | [2] 0.998 | S. cerevisiae deletion strains, locus YDR363W, strain ESC2, stronger effect = lower value 1.01 | S. cerevisiae deletion strains, locus YER002W, strain NOP16, stronger effect = lower value 1 | [3] 1.01 | [4] 0.995 | S. cerevisiae deletion strains, locus YNL128W, strain TEP1, stronger effect = lower value 1 | [5] 1.1 | S. cerevisiae deletion strains, locus YNL175C, strain NOP13, stronger effect = lower value 1.01 | S. cerevisiae deletion strains, locus YNL197C, strain WHI3, stronger effect = lower value 1.01 | S. cerevisiae deletion strains, locus YNL224C, strain SQS1, stronger effect = lower value 1.02 | S. cerevisiae deletion strains, locus YOR083W, strain WHI5 (second series), stronger effect = lower value 1.01 | [6] 1 | [7] 1

CCCCCCCCCCCC(=O)NOC(=O)c1c(-c2c(Cl)cccc2Cl)noc1C
active: [33] 0.139 | [34] 0.139 | [38] 0.117 | [42] 0.451 | [48] 0.66 | [49] 0.415 | [51] 0.553 | [59] 0.571 | [66] 0.578 | [70] 0.533 | [71] 0.63 | [73] 0.697
inactive: [8] 0.984 | [9] 0.986 | [10] 0.984 | [11] 0.985 | [12] 0.998 | [13] 0.986 | [14] 0.988 | [15] 0.999 | [16] 0.982 | [17] 0.986 | [18] 0.948 | [19] 0.997 | [20] 0.988 | [21] 0.981 | [22] 0.818 | [23] 0.656 | [24] 0.779 | [25] 0.99 | [26] 0.989 | [27] 0.984 | [28] 0.874 | [29] 0.996 | [30] 0.838 | [31] 0.641 | [32] 0.586 | [35] 0.9 | [36] 0.586 | [37] 0.984 | [39] 1 | [40] 0.909 | [41] 0.984 | [43] 0.583 | [44] 0.995 | [45] 0.944 | [46] 0.961 | [47] 0.979 | [50] 0.905 | [52] 0.692 | [53] 0.982 | [54] 0.935 | [55] 0.977 | [56] 0.992 | [57] 0.915 | [58] 0.992 | [60] 0.966 | [61] 0.988 | [62] 0.69 | [63] 0.98 | [64] 0.867 | [65] 0.886 | [67] 0.689 | [68] 0.991 | [69] 0.795 | [72] 0.991 | [74] 0.993 | [75] 1 | [76] 1.01 | [77] 0.996 | [78] 0.991

COC(=O)c1c(-c2c(Cl)cccc2Cl)noc1NC(=O)NN1CCCCC1
inactive: [1] 1.02 | S. cerevisiae deletion strains, locus YBR229C, strain ROT2, stronger effect = lower value 1.02 | S. cerevisiae deletion strains, locus YCL061C, strain MRC1, stronger effect = lower value 1.01 | [15] 1.01 | S. cerevisiae deletion strains, locus YDL134C, strain PPH21, stronger effect = lower value 0.993 | [2] 0.993 | S. cerevisiae deletion strains, locus YEL061C, strain CIN8, stronger effect = lower value 1 | [3] 1.03 | S. cerevisiae deletion strains, locus YGR229C, strain SMI1, stronger effect = lower value 1 | [33] 0.973 | S. cerevisiae deletion strains, locus YHR087W, strain rtc3, stronger effect = lower value 1.03 | S. cerevisiae deletion strains, locus YJL187C, strain SWE1, stronger effect = lower value 1.01 | S. cerevisiae deletion strains, locus YJR043C, strain POL32, stronger effect = lower value 1.01 | [4] 1.02 | S. cerevisiae deletion strains, locus YKL190W, strain CNB1, stronger effect = lower value 1 | S. cerevisiae deletion strains, locus YLR039C, strain RIC1, stronger effect = lower value 0.963 | S. cerevisiae deletion strains, locus YLR058C, strain SHM2 (second series), stronger effect = lower value 1.01 | S. cerevisiae deletion strains, locus YLR085C, strain ARP6, stronger effect = lower value 0.992 | S. cerevisiae deletion strains, locus YLR262C, strain YPT6, stronger effect = lower value 0.977 | S. cerevisiae deletion strains, locus YML094W, strain GIM5, stronger effect = lower value 1.04 | S. cerevisiae deletion strains, locus YMR219W, strain ESC1, stronger effect = lower value 1.01 | S. cerevisiae deletion strains, locus YMR263W, strain SAP30, stronger effect = lower value 1 | S. cerevisiae deletion strains, locus YMR307W, strain GAS1, stronger effect = lower value 1 | [5] 1.01 | S. cerevisiae deletion strains, locus YNL298W, strain CLA4 (second series), stronger effect = lower value 1 | S. cerevisiae deletion strains, locus YNL322C, strain KRE1, stronger effect = lower value 1.01 | S. cerevisiae deletion strains, locus YNR030W, strain Alg12, stronger effect = lower value 0.987 | S. cerevisiae deletion strains, locus YOL006C, strain TOP1, stronger effect = lower value 1.05 | [6] 1.01 | [7] 0.911 | S. cerevisiae deletion strains, locus YPR135W, strain CTF4, stronger effect = lower value 0.969 | S. cerevisiae strains, strain wild type, stronger effect = lower value 0.999

Cc1onc(-c2c(F)cccc2Cl)c1C(=O)NNc1cc(Cl)cc(Cl)c1
inactive: [8] 0.987 | [9] 0.984 | [10] 0.987 | [11] 0.985 | [12] 0.976 | [13] 0.989 | [14] 0.986 | [15] 0.987 | [16] 0.976 | [17] 0.989 | [18] 0.902 | [19] 0.99 | [20] 0.982 | [21] 0.991 | [22] 0.931 | [23] 0.864 | [24] 0.937 | [25] 0.979 | [26] 0.977 | [27] 0.987 | [28] 0.908 | [29] 0.976 | [30] 0.894 | [31] 0.951 | [32] 0.937 | [33] 0.962 | [34] 0.939 | [35] 0.964 | [36] 0.89 | [37] 0.989 | [38] 0.942 | [39] 0.956 | [40] 0.916 | [41] 0.988 | [42] 0.883 | [43] 0.984 | [44] 0.878 | [45] 0.927 | [46] 0.894 | [47] 0.98 | [48] 0.992 | [50] 0.906 | [51] 0.901 | [52] 0.89 | [53] 0.98 | [54] 0.936 | [55] 0.983 | [56] 0.984 | [57] 0.914 | [58] 0.979 | [59] 0.935 | [60] 0.987 | [61] 0.988 | [62] 0.879 | [63] 0.978 | [64] 0.884 | [65] 0.908 | [66] 0.972 | [67] 0.889 | [68] 0.984 | [69] 0.936 | [70] 0.928 | [71] 0.918 | [72] 0.979 | [74] 0.98 | [75] 0.956 | [76] 0.955 | [77] 0.955 | [78] 0.986
active: [49] 0.798 | [73] 0.839

— PubChem BioAssay AID1159580 (chemical genetic matrix, 2015)
